# Compounds with a hit are over-represented: about 2.3% of the library has one in this group of screens.
# C diff HTS: C. difficile growth inhibitors, primary screen, HTS. Clostridium difficile clinical isolate growth, OD600, 24 h; stronger effect = lower value. growth activity, negative = inhibition, % at 16 µg/mL (by protocol). actives 0.25% (n = 86,000). AID 1259249, 2017;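 active = mean growth activity at or below -80% and every replicate also at or below -80%; inconclusive = mean at or below -80% but some replicate above -80%; inactive = mean growth activity above -80%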;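 also: 0% = DMSO wells and -100% = levofloxacin 16 µg/mL wells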
# Pf Dd2 growth: P. falciparum Dd2 growth inhibitors, primary screen, SYBR Green fluorescence, single dose replicates; AID 1159554, 2015; activity change, % at 10 µM; actives 2.3% (n = 94,000); 72 h; stronger effect = lower value; in the data active = activity change below about -80%; inconclusive = no clear call, values can overlap the other calls
# * = called active by the depositor; ? = inconclusive; nt = no result shown.
SMILES,C diff HTS,Pf Dd2 growth
COc1ccccc1CN1CC[C@@H]2[C@H](CO)Nc3ccc(-c4cccc(F)c4)cc3[C@@H]21,-3,-64
COc1ccc(S(=O)(=O)Nc2ccc3c(c2)CC(=O)N([C@@H](C)CO)C[C@H](C)[C@@H](CN(C)Cc2ccc(C(=O)Nc4ccccc4N)cc2)O3)cc1,17,-88*
CCCN(C)C[C@H]1OCCCC[C@@H](C)Oc2ccc(NC(=O)Cc3ccccc3)cc2C(=O)N([C@@H](C)CO)C[C@H]1C,1,-86*
COc1ccc(S(=O)(=O)Nc2cccc3c2O[C@H](CN(C)S(=O)(=O)c2c(C)noc2C)[C@H](C)CN([C@@H](C)CO)C3=O)cc1,nt,6
N#Cc1ccc(-c2ccc3c(c2)[C@H]2[C@H](CCN2Cc2ccc4c(c2)OCO4)[C@H](CO)N3)cc1,-96*,-57
CCC(=O)N(C)C[C@H]1Oc2cc(C#Cc3ccccn3)ccc2S(=O)(=O)N([C@H](C)CO)C[C@H]1C,-1,nt
C(=C\c1ccc(C2[C@@H]3CN(Cc4ccccn4)C[C@H]2N3)cc1)/c1ccccc1 (stereo not given in full),-12,-76
O=C(C1CCC1)N1CC(=O)N2[C@H](CO)[C@H](c3ccc(C#CCc4ccccc4)cc3)[C@H]2C1,-15,-13
Cc1noc(C)c1NC(=O)N(C)C[C@H]1Oc2ccc(NC(=O)C3CC3)cc2CC(=O)N([C@@H](C)CO)C[C@H]1C,4,-83*
COc1ccc2c3c(n(C)c2c1)[C@H](CO)N(Cc1ccccc1OC)CC31CN(C(=O)C2CC2)C1,nt,-6
C[C@@H]1CCCCO[C@@H](CN(C)S(=O)(=O)c2ccccc2)[C@@H](C)CN([C@H](C)CO)C(=O)c2cc(NC(=O)c3ccccc3)ccc2O1,nt,-10
C[C@@H]1CN([C@@H](C)CO)S(=O)(=O)c2ccc(Br)cc2O[C@@H]1CN(C)Cc1ccccc1,2,-5
C[C@@H]1CCCCO[C@@H](CN(C)CC2CCCCC2)[C@H](C)CN([C@H](C)CO)C(=O)c2cc(NC(=O)Nc3ccc(F)cc3)ccc2O1,-6,-90*
COc1ccc2c3c(n(C)c2c1)[C@@H](CO)N(C(=O)C1CCCC1)CC31CN(C(=O)Nc2cccc(F)c2)C1,9,-88*
CO[C@H]1CN(C)C(=O)c2ccc(NC(=O)CC(F)(F)F)cc2OC[C@@H](C)N(CC2CC2)C[C@H]1C,-1,-86*
C[C@@H]1CCCCO[C@@H](CN(C)C(=O)Nc2ccccc2)[C@@H](C)CN([C@H](C)CO)C(=O)c2cc(NC(=O)Nc3ccc(C(F)(F)F)cc3)ccc2O1,-2,29
C[C@@H]1CN([C@@H](C)CO)S(=O)(=O)c2ccc(C#CC3(O)CCCC3)cc2O[C@H]1CN(C)C(=O)c1ccccc1,-9,-86*
C[C@@H]1CN([C@H](C)CO)C(=O)c2cc(NC(=O)CCCCCC(=O)Nc3ccccc3N)ccc2O[C@@H]1CN(C)C(=O)Nc1ccc2c(c1)OCO2,-5,-3
COc1ccc2c3c(n(C)c2c1)[C@H](CO)N(Cc1ccccc1OC)CC31CN(CC2CCOCC2)C1,7,-89*
C[C@@H]1CN([C@@H](C)CO)S(=O)(=O)c2ccc(/C=C/c3ccccc3)cc2O[C@H]1CN(C)C(=O)Nc1ccc(F)cc1,-9,-73
C[C@H](CO)N1C[C@H](C)[C@@H](CN(C)S(=O)(=O)c2ccc(Cl)cc2)Oc2ccc(NC(=O)CCCCCC(=O)Nc3ccccc3N)cc2CC1=O,nt,-57
C[C@@H]1CN([C@@H](C)CO)C(=O)c2cc(NC(=O)CCCN(C)C)ccc2O[C@@H](C)CCCCO[C@@H]1CN(C)S(=O)(=O)c1cn(C)cn1,-9,70
COc1cccc(-c2cnc3c(c2)C(=O)N([C@@H](C)CO)C[C@@H](C)[C@H](CN(C)C(=O)Nc2ccccc2F)O3)c1,-12,-17
C[C@H]1CN([C@@H](C)CO)C(=O)c2c(c3ccccc3n2C)-c2ccccc2CO[C@@H]1CN(C)Cc1cccc(C(F)(F)F)c1,13,-82*
O=C(c1ccccc1F)N1CC(=O)N2[C@@H](CO)[C@H](c3ccc(-c4ccc(F)cc4)cc3)[C@@H]2C1,2,-1
SMILES,C diff HTS,Pf Dd2 growth
O=C(c1cccc(F)c1)N1CC(=O)N2[C@H](C1)[C@H](c1ccc(-c3ccccc3F)cc1)[C@@H]2CO,-9,-55
CN1CCN(C(=O)[C@@H]2[C@@H](CO)[C@@H]3Cn4c(ccc(-c5cncnc5)c4=O)[C@@H]3N2CC2CCCC2)CC1,-1,6
C[C@H]1CN([C@@H](C)CO)C(=O)c2cc(C#CC3(O)CCCC3)cnc2O[C@@H]1CN(C)Cc1ccccn1,-3,13
C[C@H]1CN([C@@H](C)CO)C(=O)c2cccc(NC(=O)Nc3ccc4c(c3)OCO4)c2O[C@@H]1CN(C)C(=O)Nc1ccc2c(c1)OCO2,-7,19
Cc1noc(C)c1NC(=O)N(C)C[C@H]1Oc2c(NC(=O)CCCCCC(=O)Nc3ccccc3N)cccc2C(=O)N([C@@H](C)CO)C[C@H]1C,2,-86*
C[C@@H]1CCCCO[C@@H](CN(C)CC2CCCCC2)[C@@H](C)CN([C@@H](C)CO)C(=O)c2cc(NC(=O)Nc3ccc(F)cc3)ccc2O1,-3,-77
C[C@@H]1CCCCO[C@@H](CN(C)CC2CCCCC2)[C@@H](C)CN([C@@H](C)CO)C(=O)c2cc(NC(=O)Nc3ccc(C(F)(F)F)cc3)ccc2O1,-58,-53
C[C@H]1CCCCO[C@H](CN(C)C)[C@@H](C)CN([C@@H](C)CO)C(=O)c2cc(NC(=O)Nc3ccc(F)cc3)ccc2O1,-4,4
C[C@H]1CCCCO[C@@H](CN(C)S(=O)(=O)c2cccs2)[C@@H](C)CN([C@@H](C)CO)C(=O)c2cc(NC(=O)NC3CCCCC3)ccc2O1,2,-58
COc1ccccc1CN1CC[C@H]2[C@H](CO)Nc3ccc(C#Cc4ccccc4)cc3[C@H]21,-100*,-76
C[C@H]1CCCCO[C@@H](CN(C)Cc2ccccc2)[C@@H](C)CN([C@@H](C)CO)C(=O)c2cc(NC(=O)Nc3ccc(F)cc3)ccc2O1,5,-86*
CC=Cc1ccc2n(c1=O)C[C@H]1[C@H](CO)[C@@H](C(=O)NC3CCC3)[C@@H]2N1C(=O)c1ccccn1 (mixture of isomers),4,nt
C[C@@H]1CN([C@@H](C)CO)C(=O)c2c(c3ccccc3n2C)-c2ccccc2CO[C@@H]1CN(C)S(=O)(=O)c1ccccc1F,-1,-71
C[C@H]1CN([C@@H](C)CO)C(=O)Cc2cc(NS(C)(=O)=O)ccc2O[C@H]1CN(C)S(=O)(=O)c1ccc(Cl)cc1,-1,4
COc1cccc(CNC(=O)[C@@H]2[C@@H](CO)[C@@H]3Cn4c(cccc4=O)[C@H]2N3C(=O)C2CCCC2)c1,-3,51
C[C@@H]1CN([C@H](C)CO)C(=O)c2cccc(NC(=O)CCCCCC(=O)Nc3ccccc3N)c2O[C@H]1CN(C)C(=O)Nc1ccc(F)cc1,7,-62
C[C@@H]1CCCCO[C@H](CN(C)Cc2ccc(Cl)c(Cl)c2)[C@@H](C)CN([C@@H](C)CO)C(=O)c2cc(NC(=O)Nc3ccc(C(F)(F)F)cc3)ccc2O1,22,-86*
C[C@H](O)C#Cc1cnc2c(c1)C(=O)N([C@@H](C)CO)C[C@@H](C)[C@@H](CN(C)C(=O)Cc1ccncc1)O2,-4,-95*
OC[C@@H]1[C@H](c2ccccc2)C2(CN(Cc3ccccc3)C2)N1Cc1ccncc1,4,-53

# Screens as filed in PubChem.
